Test results: PubChem BioAssay AID504332 (National Center for Advancing Translational Sciences (NCATS), 2011)
Among all 350,000 compounds or so, about 31,000 (8.9%) were called active. About 15% were inconclusive and are not listed. The list comes from a sample in which actives are over-represented; it also holds similar structures and randomly drawn compounds. Some compounds were tested as several samples or in several runs, with calls that do not always agree. A number with no mark means an inactive call. The call rests on the fitted dose curve; in most records, active means well fitted inhibition curve with a large enough effect; inconclusive means small, poorly fitted or top-dose-only effect; inactive means no such curve, though single readings can be large or run the other way.

The compounds below were run against Histone-lysine N-methyltransferase EHMT2 (Homo sapiens) (UniProt Q96KQ7) (assay: qHTS Assay for Inhibitors of Histone Lysine Methyltransferase G9a). Details: G9a H3K9 monomethylation, AlphaScreen, 2 h; series mostly up to 59 µM; activity, negative = inhibition: at the top concentration.
How it was run: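 Quantitative HTS format: methyltransferase activity on a biotin-tagged H3K9 peptide is measured by AlphaScreen, using a rabbit anti-monomethyl-H3K9 antibody with streptavidin donor and anti-IgG acceptor beads. Final levels are 20 nM enzyme, 500 nM peptide, 20 uM SAM; 2 h RT.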
Further: nearly all actives have a fitted effect of over 75% in size.
On the % scale 0 is the no-effect control and ±100 the full control effect; potency means the concentration at half of the fitted maximal effect.

Sequence of Histone-lysine N-methyltransferase EHMT2 (Homo sapiens) (Q96KQ7 913-1193 limits assumed): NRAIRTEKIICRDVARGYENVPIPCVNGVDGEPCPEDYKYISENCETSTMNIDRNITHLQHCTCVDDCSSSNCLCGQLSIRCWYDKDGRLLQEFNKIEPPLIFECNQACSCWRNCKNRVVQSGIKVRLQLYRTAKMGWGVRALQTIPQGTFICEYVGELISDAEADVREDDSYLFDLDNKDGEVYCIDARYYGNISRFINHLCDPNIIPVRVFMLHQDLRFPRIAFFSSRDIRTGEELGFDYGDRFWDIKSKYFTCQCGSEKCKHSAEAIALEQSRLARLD

Row | SMILES | activity, negative = inhibition | Potency
1 | NS(=O)(=O)c1ccc(NC(=S)NC(=O)c2cccc(Br)c2)cc1 | -4.74% [at 102 µM] | –
2 | S=c1[nH]nc(-c2ccc(Cl)cc2)n1CC1CCCO1 (centres undefined) | – | 7.94 µM (active)
3 | COc1ccc(N2C(=O)CC(N3CCC(C(N)=O)CC3)C2=O)cc1 (centres undefined) | – | 14.1 µM (active)
4 | CN1/C(=C\C(=O)c2oc3ccccc3c2N)C(C)(C)c2ccccc21 | -56.3% | –
5 | Cc1ccc(S(=O)(=O)NCCN2CCOCC2)cc1C | -19.4% [at 12.7 µM] | –
6 | Cc1ccc(NN=Nc2nc3c([nH]2)c(=O)n(C)c(=O)n3C)cc1 | – | 1.58 µM (active)
7 | Cc1cccc(OCC(O)Cn2c(N3CCCCC3)nc3c2c(=O)[nH]c(=O)n3C)c1 (centres undefined) | 14.4% [at 102 µM] | –
8 | COc1cc(OC)nc(N/N=C(\c2ccccc2)c2ccncc2)n1 | – | 12.6 µM (active)
9 | Cc1oc2cc([N+](=O)[O-])c(O)c([N+](=O)[O-])c2c1C(=O)c1ccc(Br)cc1 | – | 17.8 µM (active)
10 | COc1ccc(S(=O)(=O)NC(C)C(=O)N2CCCCCC2)cc1 (centres undefined) | 14.2% [at 102 µM] | –
11 | COC(=O)c1ccc(CSc2ccc3nnc(-c4ccccc4)n3n2)o1 | -17.6% | –
12 | COCCn1c(SCC(=O)c2cc(C)ccc2C)nc2cc(C(=O)NC3CCCC3)ccc2c1=O | -6.47% | –
13 | CC1CN(CCOc2ccccc2[N+](=O)[O-])CC(C)O1 (centres undefined) | – | 10 µM (active)
14 | C=CCn1c(SCC(=O)NC)nnc1C12CC3CC(CC(C3)C1)C2 | 5.32% [at 102 µM] | –
15 | CCN(CCCNC(=O)Cn1ncc2c3ccccc3n(C)c2c1=O)Cc1ccccc1 | 1.37% | –
16 | O=c1cc(-c2ccccc2)[nH]c2nc(Cl)ccc12 | 48.3% [at 12.7 µM] | 20 µM (active)
17 | Cc1ccc(S(=O)(=O)N(C)C)cc1NC(=O)C(C)OC(=O)c1ccc2ccccc2n1 (centres undefined) | 10.5% [at 2.33 µM] | –
18 | CCC(C(=O)OC)n1cnc2scc(-c3ccc(C)cc3)c2c1=O (centres undefined) | 11.4% [at 102 µM] | –
19 | CCC1(C)Cc2c(sc3nc(SC)[nH]c(=O)c23)CO1 (centres undefined) | – | 44.7 µM (active)
20 | Cc1ccc(C(=O)N/C(=C\c2ccc(F)cc2)C(=O)NCCN2CCOCC2)cc1 | -3.65% [at 102 µM] | –
21 | CC1CCN(C(=O)COC(=O)c2cc(=O)[nH]c3ccccc23)CC1 | -8.14% [at 12.7 µM] | –
22 | CC(C)(C)c1ccc(OCC(=O)N2CCC(c3nc4ccccc4s3)CC2)cc1 | -7.56% | –
23 | CC(C)CCN(C(=O)Nc1ccc(Cl)c(Cl)c1)C(C)c1cccs1 (centres undefined) | 24.7% | –
24 | CCOC(=O)c1nn(-c2cccc(C)c2)cc1C(=O)c1ccccc1 | -45.6% [at 2.33 µM] | –

Row | SMILES | activity, negative = inhibition | Potency
25 | Cc1cc(C(=O)N/N=C/c2ccccn2)c2ccccc2n1 | – | 12.6 µM (active)
26 | Cc1cccc(N2Cc3ccccc3C2=NC(=O)c2ccc(Cl)nc2)c1 | – | 11.2 µM (active)
27 | CCCCN1CC(c2nc3ccccc3n2CCCCOc2ccc(C)cc2C)CC1=O (centres undefined) | -41.5% | –
28 | COc1ccccc1C(=O)NCCC(=O)NC(C)CCc1ccccc1 (centres undefined) | 3.84% [at 0.501 µM] | –
29 | CC(=O)c1ccccc1NC(=O)C1CC(=O)N(c2ccc3c(c2)OCCO3)C1 (centres undefined) | 5.62% | –
30 | Cc1cccc(C(=O)N2CCc3cc(CNC(=O)Cc4ccc(F)cc4)ccc32)c1 | -0.833% | –
31 | COc1ccc(CNC(=O)CC2Oc3ccc(C)cc3NC2=O)cc1 (centres undefined) | 7.92% | –
32 | CCc1ccc(Oc2coc3cc(O)ccc3c2=O)cc1 | 13.5% [at 102 µM] | –
33 | CCOC(=O)CN1C(C(=O)c2ccccc2)=C(OC(=O)C(C)(C)C)c2ccccc2S1(=O)=O | -8.05% | –
34 | COc1ccc(-c2ccc(CCC(=O)O)n2-c2ccc(O)cc2)cc1 | – | 31.6 µM (active)
35 | CCc1ccc(NC(=O)Cn2c(=O)n(CCC(=O)NCc3ccc4c(c3)OCO4)c(=O)c3ccccc32)cc1 | -1.55% | –
36 | CCOc1ccc(NC(=O)CN(C)C(=O)COc2cccc(CC)c2)cc1OCC | -17.2% [at 0.501 µM] | –
37 | O=C(/C=C/c1ccccc1[N+](=O)[O-])NCC1CCCO1 (centres undefined) | -4.67% | –
38 | CCOC(=O)CN1C(=O)C(O)(CC(=O)c2ccccn2)c2ccccc21 (centres undefined) | 13.3% [at 102 µM] | –
39 | COc1ccc(C)cc1-n1nnnc1SCc1nc2ccccc2c(=O)[nH]1 | -44% [at 102 µM] | –
40 | COc1ccc(S(=O)(=O)N2CCCCC2)cc1NC(=O)COc1ccccc1 | -9.48% [at 2.33 µM] | –
41 | COc1cccc(N2CCN(C(=O)CCCCCn3c(=O)[nH]c4ccccc4c3=O)CC2)c1 | 3.2% | –
42 | COc1cc(C2C3C(=O)N(c4ccccc4)C(=O)C3ON2c2ccccc2)ccc1O (centres undefined) | 12.5% | –
43 | N#CCCN(C(=O)COC(=O)c1ccc(S(=O)(=O)N2CCCCCC2)cc1)c1ccccc1 | -22% | –
44 | Cc1nnc(SCC(=O)Nc2ccc(S(=O)(=O)Nc3ccc(Cl)nn3)cc2)s1 | – | 79.4 µM (active)
45 | CNS(=O)(=O)c1cccc(C(=O)OCC(=O)N2c3ccccc3NC(=O)C2(C)C)c1 | 10.5% [at 12.7 µM] | –
46 | CC(C)=C(NC(=O)c1ccco1)C(=O)NCCc1nc2ccccc2[nH]1 | 6.16% [at 2.33 µM] | –
47 | CCCC(=O)Nc1ccc(NC(=O)c2sc3ccccc3c2Cl)cc1 | 0.593% | –
48 | CCCNc1ncnc2c1c(-c1ccccc1)cn2-c1ccc(OCC)cc1 | -35.9% | –

Row | SMILES | activity, negative = inhibition | Potency
49 | CCOC(=O)c1ccc(NC(=O)CCS(=O)(=O)c2ccc(C)cc2)cc1 | -30.4% | –
50 | COc1ccc(-c2nnc(SC(C)C(=O)NC3CC3)o2)cc1 (centres undefined) | 3.83% [at 12.7 µM] | –
51 | Cn1c(=O)[nH]c(=O)c2c1nc(N1CCCCCC1)n2CC(=O)c1ccccc1 | -6.53% | –
52 | COc1ccc(N(C(=O)c2cccnc2)S(=O)(=O)c2ccc3c(c2)n(C)c(=O)n3C)cc1 | -0.924% [at 12.7 µM] | –
53 | COc1ccc(-n2nnc(-c3nsc(NC(=O)c4ccc(C)c(C)c4)n3)c2C)cc1Cl | – | inactive
54 | Cc1ccc2c(c1)C1CN(C)CCC1N2S(=O)(=O)c1cccc(F)c1 (centres undefined) | 10.1% | –
55 | CN1CCN(c2ccccc2NC(=O)COc2ccc(C3CCCCC3)cc2)CC1 | – | 39.8 µM (active)
56 | CC(C)n1ncc2c(C(=O)NCc3ccccc3CN(C)C)cc(C3CC3)nc21 | -9.59% | –
57 | Cc1cc(C)nc(Nc2ncn[nH]2)n1 | 11.3% [at 102 µM] | –
58 | CCC(=O)N1CCc2cc(Br)cc(S(=O)(=O)CCC(=O)N3CCN(c4ccc(F)cc4)CC3)c21 | 8.24% | –
59 | CC(C)NC(=O)C(=O)N/N=C/c1ccco1 | 4.44% | –
60 | CCN(CCCNC(=O)c1c(C)oc2ncn(CC(C)C)c(=O)c12)Cc1ccccc1 | -2.01% | –
61 | Cc1cccc2nc(-c3ccc(Cl)s3)c(Nc3ccc4c(c3)OCCO4)n12 | – | 10 µM (active)
62 | COc1cccc(N2CC(C(=O)Nc3c(C)cccc3C)CC2=O)c1 (centres undefined) | 5.2% | –
63 | Cn1c(=O)[nH]c(=O)c2c1[nH]c(=S)n2Cc1ccccc1 | -14.7% [at 2.33 µM] | –
64 | Cc1nn(C(=O)c2c(F)cccc2F)c(C)c1S(=O)(=O)N1CCOCC1 | 8.64% | –
65 | CC1CN(CCCOc2ccccc2-c2ccccc2)CC(C)O1 (centres undefined) | – | 8.91 µM (active)
66 | O=C(COC(=O)Cc1ccccc1F)NCCc1ccccc1 | -6.48% [at 2.33 µM] | –
67 | Cc1ccc(NC(=O)c2cn3c4c(ccc(Cl)c4c2=O)OC(C)C3)cc1C (centres undefined) | -24.9% | –
68 | CSc1ccccc1OCc1cc(C(=O)N(C)CCc2c(C)n[nH]c2C)no1 | 43.1% [at 0.0925 µM] | –
69 | S=c1nc2ccccc2c2nc(-c3cccnc3)[nH]n12 | – | 10 µM (active)
70 | COc1ccc2sc(-c3ccc(N(C)C)cc3)c(C#CCO)c2c1 | 8.02% [at 0.501 µM] | –
71 | COc1ccc(S(=O)(=O)N2CCN(C(C)C(=O)Nc3ccc(C(C)C)cc3)CC2)cc1 (centres undefined) | -8.74% | –
72 | CCc1nc(-c2cc(S(=O)(=O)N3CCN(c4ccc(OC)cc4)CC3)ccc2OC)no1 | – | 0.631 µM (active)

Row | SMILES | activity, negative = inhibition | Potency
73 | COc1cc2nc(SCc3ccc(F)cc3)n3nc(CCn4c(C)nc5ccccc54)nc3c2cc1OC | -27.3% | –
74 | Cc1cccc(C(=O)NCC(=O)OCC(=O)N(C)CC(=O)Nc2ccccc2Cl)c1 | 8.39% | –
75 | COc1ccc(NC(=O)CN(C)CC(=O)Nc2cccc(C(F)(F)F)c2)cc1 | 6.72% [at 102 µM] | –
76 | N#CCSc1nn(-c2ccc(F)cc2)c(=S)s1 | -42.3% [at 102 µM] | –
77 | COc1ccc(CCNC(=O)Cn2c(=O)n(-c3ccccc3)c(=O)c3c(C)c(C)sc32)cc1OC | -27% | –
78 | COc1ccccc1-c1sc2ccccc2c1-c1ccc(C(C)=O)cc1 | 226% [at 102 µM] | –
79 | COc1ccccc1Oc1nc(-c2cccnc2)nc2ccccc12 | 7.82% [at 102 µM] | –
80 | Cc1ncc(CO)c(/C=N/NC(=O)c2cccc(S(=O)(=O)N3CCCC3)c2)c1O | 25% [at 102 µM] | –
81 | COc1cc(CN(C(=O)c2ccccc2Br)c2ccccn2)cc(OC)c1OC | -32.7% | –
82 | CCOC(=O)C1CCN(C(=O)/C=C/c2cc(OC)c(OC)c(OC)c2)CC1 | 15.1% | –
83 | COc1cccc(CNC(=O)Cn2ncn3c(cc4ccccc43)c2=O)c1 | -27.7% | –
84 | COc1cc([N+](=O)[O-])ccc1NC(=O)CN1CCCC1 | -15.7% | –
85 | COc1cc(OC)c(C(=S)N2CCCC2)cc1OC | 10.9% [at 0.501 µM] | –
86 | O=C(O)CSC(NC(=O)c1cccnc1)(C(F)(F)F)C(F)(F)F | – | 14.1 µM (active)
87 | COc1ccc(OCC(=O)N2CCN(C(=O)c3cccs3)CC2)cc1 | 11.1% | –
88 | COc1cc(Cl)ccc1Nc1ncc(C(=O)N2CCN(c3ccccc3OC)CC2)c2ccccc12 | 15.8% | –
89 | Cc1ccc(C2CCN(C(=O)c3cnn(-c4ccccc4Cl)c3C3CCN(C(=O)OC(C)(C)C)CC3)C2)cc1 (centres undefined) | -43.6% | –
90 | Cc1c(C)c(C)c(S(=O)(=O)NCCc2ccccn2)c(C)c1C | 11% [at 102 µM] | –
91 | COc1ccccc1-c1nn(Cc2ccccc2)cc1C(=O)N1CCN(c2ncccn2)CC1 | 21.8% [at 12.7 µM] | –
92 | Cc1cccc(C2CC(=O)Oc3c2c(=O)n(C)c2ccccc32)c1 (centres undefined) | 8.57% | –
93 | Cc1cccc(-c2nc(Nc3ccc(O)cc3)c3ccccc3n2)c1 | 9.03% [at 12.7 µM] | –
